# Source: PubChem BioAssay
# Activity calls are given as the source filed them.
# Assays:
# [1] = biological target: Albumin (Bos taurus) (UniProt P02769); assay: compounds binding labelled BSA control protein – biochemical, small-molecule microarray, Alexa647 label, 635/667 nm fluorescence, artefact control for SMM control protein annotation, profiling panel (AID 1118); conditions: BSA-A647 binding, fluorescence 635 nm, higher = more signal;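 also: score merges 667 nm emission intensity and signal-to-noise per printed compound spot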
# [2] = probe aXIP binding to arrayed compounds – biochemical, NeuroSMM set, 635/667 nm fluorescence, primary screen (AID 1119); conditions: small-molecule microarray, higher = more signal, called active from +8 up or from −8 down;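 also: probe is the protein aXip251-270 applied at 1 µg/mL to compound-printed slides; binding of probe to printed compounds measured as 667 nm fluorescence plus signal to noise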
# [3] = probe aNOTCH3 binding on compound microarray – biochemical, small-molecule microarray, 635/667 nm fluorescence, primary screen (AID 1120); conditions: higher = more signal;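 also: probe is a biotin-tagged antibody raised against NOTCH3 rather than NOTCH3 protein; score merges spot fluorescence near 667 nm with spot signal to noise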
# [4] = probe aNOTCH2 binding on compound microarray – biochemical, small-molecule microarray, 635/667 nm fluorescence, primary screen (AID 1121); conditions: higher = more signal;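 also: score merges feature fluorescence read at 667 nm with its signal to noise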
# [5] = biological target: Carbonic anhydrase 2 (Homo sapiens) (UniProt P00918); assay: compounds binding carbonic anhydrase 2 – biochemical, small-molecule microarray, Alexa647-labelled CAII, profiling panel (AID 1122); conditions: CAII-A647 binding fluorescence, higher = more signal
# [6] = COS7 lysate on small-molecule microarray, probe aHis, 635 nm (AID 1123); conditions: COS7 cell lysate, fluorescence, higher = more signal;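 also: z-score combines 667nm fluorescence intensity with signal-to-noise per printed compound spot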
# [7] = probe aLAP1 signal on lysate-treated microarray – cell lysate, small-molecule microarray, COS7 lysate, primary screen (AID 1124); conditions: probe aLAP1, fluorescence, higher = more signal;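 also: lysate comes from COS7 cells expressing LAP1 and is applied at 0.3 µg/mL; score merges spot fluorescence near 667 nm with signal-to-noise over triplicate slides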
# [8] = system: Sam68 (KHDRBS1); assay: compounds binding KHDRBS1 protein – biochemical, small-molecule microarray, 635 nm fluorescence, primary screen (AID 1125); conditions: higher = more signal;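 also: score merges 667 nm channel intensity with signal to noise over triplicate slides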
# [9] = system: Chordin-like protein 2 (CHRDL2); assay: compounds binding chordin-like 2 – biochemical, small-molecule microarray, 635 nm fluorescence, primary screen (AID 1126); conditions: fluorescence 635 nm, higher = more signal;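 also: printed compound slides probed with Chrdl2 protein at 4 µg/mL for 1 h at 4 C; score merges 667 nm emission intensity with signal to noise over three replicate slides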
# [10] = biological target: Concanavalin-A (Canavalia ensiformis) (UniProt P02866); assay: compounds binding concanavalin A lectin – biochemical, small-molecule microarray, Alexa647 label, 635 nm, artefact control for SMM control protein annotation, primary screen (AID 1127); conditions: ConA-A647 binding fluorescence, higher = more signal;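 also: z combines 667 nm emission intensity with signal-to-noise across three replicate slides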
# [11] = compounds binding Alexa647 anti-His antibody – biochemical, small-molecule microarray, 635 nm fluorescence, artefact control for SMM control protein annotation, primary screen (AID 1128); conditions: higher = more signal;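 also: score merges feature fluorescence with signal-to-noise for each printed compound spot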
# [12] = system: Human papillomavirus type 1a E7 protein (residues 1-88); assay: HPV1a E7 small-molecule binders, primary screen, biochemical, small-molecule microarray, residues 1-88, 635 nm (AID 1129); conditions: small-molecule microarray binding, fluorescence 635 nm; higher = more signal
# [13] = biological target: Focal adhesion kinase 1 (Homo sapiens) (UniProt Q05397); assay: PTK2 protein binding on printed compound slides – biochemical, small-molecule microarray, 635/667 nm fluorescence, BSA, DTT, primary screen (AID 1130); conditions: 635 nm fluorescence, higher = more signal;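 also: composite of spot emission at 667 nm and signal to noise over triplicate slides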
# [14] = system: Fibrinogen (Alexa647-labelled); assay: Alexa647-fibrinogen binding to printed small molecules – biochemical, small-molecule microarray, 635/667 nm fluorescence, artefact control for SMM control-protein annotation, profiling panel (AID 1131); conditions: fibrinogen-A647 binding fluorescence, higher = more signal;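 also: z-score merges 667 nm fluorescence with per-spot signal-to-noise over triplicate slides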
# [15] = biological target: Follistatin (Homo sapiens) (UniProt P19883); assay: FST protein binding to printed compounds – biochemical, small-molecule microarray, 635/667 nm fluorescence, primary screen (AID 1132); conditions: 635 nm fluorescence, higher = more signal
# [16] = biological target: Fibroblast growth factor 2 (Homo sapiens) (UniProt P09038); assay: basic fibroblast growth factor binding to printed compounds – biochemical, small-molecule microarray, 635/667 nm fluorescence, primary screen (AID 1133); conditions: FGF2, fluorescence 635/667, higher = more signal
# [17] = JC-1 mitochondrial potential readout, lung cancer cells – cell-based, A549, JC-1 fluorescence, basal, 24 h, 100 nL, profiling panel (AID 1138); conditions: higher = more signal;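 also: A549 lung adenocarcinoma cells under basal conditions with no added stimulus; test concentration not given here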
# [18] = system: Lefty1; assay: Lefty1 protein binding to printed compounds – biochemical, small-molecule microarray, 635/667 nm fluorescence, primary screen (AID 1139); conditions: fluorescence 635/667, higher = more signal
# [19] = system: wheat germ agglutinin (Triticum aestivum), Alexa647-labelled; assay: Alexa647-WGA lectin binding to printed small molecules – biochemical, small-molecule microarray, 635/667 nm fluorescence, artefact control for SMM control-protein annotation, profiling panel (AID 1140); conditions: WGA-A647 binding, 635 nm fluorescence, higher = more signal;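 also: score merges 667 nm feature emission with signal to noise over triplicate slides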
# [20] = biological target: Luciferin 4-monooxygenase (Photinus pyralis) (UniProt P08659); assay: inhibition of purified Photinus pyralis luciferase – biochemical, luminescence, purified enzyme, 2006 set, primary screen (AID 1141); conditions: purified firefly luciferase, SteadyGlo luminescence, 30 min; higher = more signal, called active from +8 up or from −8 down;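 also: cell-free assay with purified firefly luciferase at 100 ng per well in PBS; test concentration not given here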
# Chain of Luciferin 4-monooxygenase (Photinus pyralis) (P08659 whole entry, looked up): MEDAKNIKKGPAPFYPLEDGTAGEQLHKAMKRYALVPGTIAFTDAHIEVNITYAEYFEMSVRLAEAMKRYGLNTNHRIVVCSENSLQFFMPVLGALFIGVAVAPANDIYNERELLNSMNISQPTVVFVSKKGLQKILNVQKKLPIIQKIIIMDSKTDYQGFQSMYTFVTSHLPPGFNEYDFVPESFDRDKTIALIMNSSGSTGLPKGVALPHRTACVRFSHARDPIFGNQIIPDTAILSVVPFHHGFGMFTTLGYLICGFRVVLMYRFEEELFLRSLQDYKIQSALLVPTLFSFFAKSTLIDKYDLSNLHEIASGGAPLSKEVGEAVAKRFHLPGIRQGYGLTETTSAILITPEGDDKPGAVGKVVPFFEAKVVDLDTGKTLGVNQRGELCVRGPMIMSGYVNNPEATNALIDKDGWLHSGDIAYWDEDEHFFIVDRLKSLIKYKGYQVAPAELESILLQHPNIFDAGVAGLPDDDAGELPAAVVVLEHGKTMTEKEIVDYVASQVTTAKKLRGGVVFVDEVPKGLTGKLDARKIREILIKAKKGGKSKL
# Chain of Follistatin (Homo sapiens) (P19883 whole entry, looked up): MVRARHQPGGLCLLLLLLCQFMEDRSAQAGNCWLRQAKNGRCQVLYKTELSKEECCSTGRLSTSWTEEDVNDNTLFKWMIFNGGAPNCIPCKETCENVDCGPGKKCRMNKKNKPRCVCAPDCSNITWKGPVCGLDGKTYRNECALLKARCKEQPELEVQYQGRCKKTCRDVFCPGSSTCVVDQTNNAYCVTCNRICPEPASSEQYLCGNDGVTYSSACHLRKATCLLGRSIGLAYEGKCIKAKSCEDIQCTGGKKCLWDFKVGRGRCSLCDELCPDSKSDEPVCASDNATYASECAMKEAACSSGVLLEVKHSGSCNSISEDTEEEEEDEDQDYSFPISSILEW
# Chain of Fibroblast growth factor 2 (Homo sapiens) (P09038 whole entry, looked up): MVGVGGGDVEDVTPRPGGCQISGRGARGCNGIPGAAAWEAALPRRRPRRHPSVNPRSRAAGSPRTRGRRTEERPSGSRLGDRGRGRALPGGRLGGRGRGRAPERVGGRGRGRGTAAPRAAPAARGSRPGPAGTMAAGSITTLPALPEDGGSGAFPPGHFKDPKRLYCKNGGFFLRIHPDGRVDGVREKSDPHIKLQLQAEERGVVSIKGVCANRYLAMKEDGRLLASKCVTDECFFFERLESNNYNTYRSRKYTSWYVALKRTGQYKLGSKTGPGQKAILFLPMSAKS
# Chain of Concanavalin-A (Canavalia ensiformis) (P02866 whole entry, looked up): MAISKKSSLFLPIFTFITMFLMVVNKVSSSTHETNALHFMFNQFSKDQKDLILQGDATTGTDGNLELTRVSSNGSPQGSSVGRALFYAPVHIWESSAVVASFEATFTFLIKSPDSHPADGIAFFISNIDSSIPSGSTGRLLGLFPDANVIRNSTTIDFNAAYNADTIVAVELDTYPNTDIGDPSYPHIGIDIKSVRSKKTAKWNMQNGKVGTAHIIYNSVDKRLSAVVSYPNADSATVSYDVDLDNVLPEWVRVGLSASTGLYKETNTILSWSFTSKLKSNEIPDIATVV
# Chain of Focal adhesion kinase 1 (Homo sapiens) (Q05397 whole entry, looked up): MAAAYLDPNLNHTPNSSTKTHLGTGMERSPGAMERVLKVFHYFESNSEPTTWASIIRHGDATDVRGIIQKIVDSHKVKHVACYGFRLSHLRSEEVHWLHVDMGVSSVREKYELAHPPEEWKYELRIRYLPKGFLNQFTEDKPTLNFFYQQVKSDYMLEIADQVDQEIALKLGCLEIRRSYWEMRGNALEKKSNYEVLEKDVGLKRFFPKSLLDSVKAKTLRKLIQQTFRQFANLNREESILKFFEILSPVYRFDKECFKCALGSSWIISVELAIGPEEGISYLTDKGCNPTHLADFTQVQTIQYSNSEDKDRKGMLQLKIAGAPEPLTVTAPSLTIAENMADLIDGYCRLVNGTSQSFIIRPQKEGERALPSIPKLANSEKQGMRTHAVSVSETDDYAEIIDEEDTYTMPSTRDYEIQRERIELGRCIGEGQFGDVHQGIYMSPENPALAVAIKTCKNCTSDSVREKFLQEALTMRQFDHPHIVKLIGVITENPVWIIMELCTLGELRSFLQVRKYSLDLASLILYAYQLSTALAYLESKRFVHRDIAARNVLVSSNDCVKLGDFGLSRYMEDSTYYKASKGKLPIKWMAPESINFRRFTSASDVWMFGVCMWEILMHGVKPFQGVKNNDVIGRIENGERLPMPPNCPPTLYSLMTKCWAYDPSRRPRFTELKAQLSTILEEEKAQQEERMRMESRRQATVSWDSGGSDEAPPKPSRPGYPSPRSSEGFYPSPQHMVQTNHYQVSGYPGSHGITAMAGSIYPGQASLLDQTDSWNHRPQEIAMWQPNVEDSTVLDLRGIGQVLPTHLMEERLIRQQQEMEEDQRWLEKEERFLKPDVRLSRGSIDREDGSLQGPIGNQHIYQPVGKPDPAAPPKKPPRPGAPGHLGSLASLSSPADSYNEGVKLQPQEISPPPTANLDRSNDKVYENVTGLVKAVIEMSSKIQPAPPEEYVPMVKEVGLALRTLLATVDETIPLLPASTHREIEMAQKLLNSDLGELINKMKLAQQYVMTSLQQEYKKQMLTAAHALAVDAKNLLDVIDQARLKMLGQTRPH
# Chain of Albumin (Bos taurus) (P02769 whole entry, looked up): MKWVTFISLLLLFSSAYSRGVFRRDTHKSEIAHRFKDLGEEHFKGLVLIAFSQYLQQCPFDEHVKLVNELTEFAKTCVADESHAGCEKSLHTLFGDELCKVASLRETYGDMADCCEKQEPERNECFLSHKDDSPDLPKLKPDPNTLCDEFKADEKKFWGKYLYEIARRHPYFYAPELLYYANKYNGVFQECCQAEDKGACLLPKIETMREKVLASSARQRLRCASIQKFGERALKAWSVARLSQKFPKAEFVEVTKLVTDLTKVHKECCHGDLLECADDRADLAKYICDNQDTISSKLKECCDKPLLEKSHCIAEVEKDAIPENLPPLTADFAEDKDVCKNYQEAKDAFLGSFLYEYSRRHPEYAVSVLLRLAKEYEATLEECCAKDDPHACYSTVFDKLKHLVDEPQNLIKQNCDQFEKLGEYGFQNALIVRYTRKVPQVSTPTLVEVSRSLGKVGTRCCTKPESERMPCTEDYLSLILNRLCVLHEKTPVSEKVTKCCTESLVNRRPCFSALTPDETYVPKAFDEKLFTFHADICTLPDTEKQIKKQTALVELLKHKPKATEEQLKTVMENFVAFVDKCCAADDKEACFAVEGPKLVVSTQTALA
SMILES,composite z-score [1],composite Z-score [2],composite z-score [3],composite z-score [4],composite z-score [5],composite z-score [6],composite z-score [7],composite z-score [8],composite z-score [9],composite z-score [10],composite z-score [11],composite z-score [12],composite z-score [13],composite z-score [14],composite z-score [15],composite z-score [16],z-score [17],composite z-score [18],composite z-score [19],z-score [20]
COc1ccc([Si](C)(C)[C@H]2[C@H](CC(=O)N3CCC[C@H]3CO)O[C@@]3(C(=O)N(Cc4cccc(N5CCOC5=O)c4)c4ccccc43)[C@@H]2C)cc1,-0.185,-0.0054 (inactive),-0.095,-0.151,0.334,0.626,0.218,1.26,1.36,0.996,1.3,0.883,0.266,0.405,1.42,1.64,1.1,1.47,0.149,0.526 (inactive)
O[C@@H](Cc1ccccc1)[C@@H](/C=C/C1CC1)NCc1cccc(Cl)c1,-0.0308,-0.515 (inactive),-0.272,-0.146,-0.397,-0.266,-0.273,-0.53,-1.11,-0.509,0.183,-0.431,0.314,-1.7,-1.4,-1.99,-0.164,-0.717,0.204,0.585 (inactive)
[N-]=[N+]=NCc1ccccc1[C@@H]1OC(c2ccc(OCCCO)cc2)=N[C@]1(CCS(=O)(=O)c1ccccc1)C(=O)N1CCCCC1,0.997,-0.228 (inactive),0.739,-0.124,0.754,2.85,0.475,1.29,-0.59,1.17,0.621,1.26,0.0201,1.08,0.981,0.432,-0.706,0.275,1.02,-0.938 (inactive)
C=CC[C@]12N=C(c3ccc(OCCCO)cc3)O[C@H]1c1ccccc1N(CCS(=O)(=O)c1ccccc1)C2=O,0.922,0.526 (inactive),-0.0728,-0.0692,0.727,1.12,0.486,1.3,0.873,1.18,1.66,1.23,0.472,0.971,1.15,1.38,0.337,1.05,0.97,-12.4 (active)
CC(C)C(=C=CC[C@H](O)c1ccc(CO)o1)CCO,0.906,0.304 (inactive),-0.111,-0.148,0.756,0.514,0.792,0.856,0.0622,0.828,0.748,0.679,0.217,0.0411,1.01,0.489,-0.589,1.37,0.383,-0.751 (inactive)
